From PubChem BioAssay (NCI)
About 83,000 compounds went through this panel and 20% of them were active in at least one assay; those are over-represented in the sample as a whole.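 In brief: 96-well plates, 48 h treatment, single concentration, percent growth endpoint.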 Values without a mark were called inactive. Calls of active or inactive are those of the source. The calls were made as follows: active = growth percent below 10; inactive = the rest.

Legend:
Assay in all cases: NCI-60 one-dose screen, 48 h (100 = growth as untreated, 0 = no growth, -100 = all killed)
Conditions in all cases: 10 µM unless noted
NCI-H23 lung = tested on: NCI-H23 lung
NCI-H226 lung = tested on: NCI-H226 lung
NCI-H322M lung = tested on: NCI-H322M lung
HOP-62 NSCLC = tested on: HOP-62 NSCLC
NCI-H460 lung = tested on: NCI-H460 lung
HOP-92 NSCLC = tested on: HOP-92 NSCLC
NCI-H522 lung = tested on: NCI-H522 lung
A549/ATCC NSCLC = tested on: A549/ATCC NSCLC
786-0 renal = tested on: 786-0 renal
COLO 205 colon = tested on: COLO 205 colon
DU-145 prostate = tested on: DU-145 prostate
K-562 leukemia = tested on: K-562 leukemia
MALME-3M melanoma = tested on: MALME-3M melanoma
MDA-MB-231 breast = tested on: MDA-MB-231 breast
RXF 393 renal = tested on: RXF 393 renal
SF-268 CNS = tested on: SF-268 CNS
SF-295 CNS = tested on: SF-295 CNS
SF-539 CNS = tested on: SF-539 CNS
UACC-257 melanoma = tested on: UACC-257 melanoma
M14 melanoma = tested on: M14 melanoma

Row | Compound | growth (NCI-H23 lung) | growth (NCI-H226 lung) | growth (NCI-H322M lung) [%] | growth (HOP-62 NSCLC) | growth (NCI-H460 lung) | growth (HOP-92 NSCLC) | growth (NCI-H522 lung) | growth (A549/ATCC NSCLC) | growth (786-0 renal) | growth (COLO 205 colon) | growth (DU-145 prostate) | growth (K-562 leukemia) | growth (MALME-3M melanoma) | growth (MDA-MB-231 breast) | growth (RXF 393 renal) | growth (SF-268 CNS) | growth (SF-295 CNS) | growth (SF-539 CNS) | growth (UACC-257 melanoma) | growth (M14 melanoma)
1 | COC(=O)c1oc2c(C(=O)/C=C/c3ccc(OC)cc3)c(OCCCN3CCCCC3)ccc2c1C | 22.1% | 89.4% | 17.8 | 1.98% (active) | 4.2% (active) | -38.8% (active) | 1.11% (active) | -3.52% (active) | 1.16% (active) | 29.2% | 15.4% | -16.2% (active) | -64.4% (active) | 32.4% | -75.2% (active) | -2.59% (active) | 11.6% | -55.8% (active) | 40.1% | -40.3% (active)
2 | Nc1c(C(=O)Nc2ccccn2)sc2nc3c(cc12)CCCCCC3 | 41% | 42.1% | 33 | 17.8% | 6.37% (active) | 30.8% | 6.47% (active) | 14.1% | 10.7% | 8.74% (active) | 11.4% | 7.85% (active) | 20.7% | 49.4% | -8.82% (active) | 35.6% | 0.944% (active) | 6.92% (active) | 49.5% | 7.38% (active)
3 | O=C1CCc2ccccc2N1 | 99.4% | 104% | 87.9 | 102% | 110% | 101% | 101% | 101% | 101% | 97.1% | 103% | 90.2% | 88.5% | 110% | 111% | 97.4% | 107% | 105% | 106% | 99.2%
4 | N#CCNc1ccc(C(=O)O)cc1 | 101% | 95.3% | 114 | 98.3% | 103% | 94% | 90.4% | 87% | 104% | 110% | 113% | 97.4% | 105% | 104% | 101% | 105% | 104% | 110% | 98.4% | 110%
5 | N#Cc1c(-c2ccc(F)cc2)nc(N/N=C/c2c[nH]c3ccccc23)nc1N1CCOCC1 | 91.8% | 125% | 66.5 | 69.6% | 16.5% | 68.1% | 46.3% | 47.1% | -24.4% (active) | 40.1% | 46.6% | 5.72% (active) | -63.5% (active) | 53.1% | -34.2% (active) | 68.8% | -17.4% (active) | 52.8% | -48.8% (active) | -0.73% (active)
6 | C=C(C)[C@@H]1CC[C@]2(C(=O)N3CCN(C)CC3)CC[C@]3(C)[C@H](CC[C@@H]4[C@@]5(C)C/C(=C/c6ccco6)C(=O)C(C)(C)[C@@H]5CC[C@]43C)[C@@H]12 | 79.9% | 86.4% | 79.9 | 73.6% | 64.9% | 55.7% | 74% | 60.6% | 71.2% | 74.6% | 84.3% | 36.2% | 66.8% | 58.8% | 45.2% | 68.9% | 18.9% | 62% | 48.6% | 59.9%
7 | CCCCc1nc(Cl)c(C2CC(c3ccc(Cl)cc3)=NN2c2cc(Cl)cc(Cl)c2)[nH]1 (stereo not given) | 69.5% | 92.3% | 70.6 | 52.9% | 30.2% | 94% | 32% | 8.64% (active) | 41.3% | 96.1% | 40.8% | 76.5% | 88.4% | 80.3% | 43.3% | 41.2% | 74.3% | 79.8% | 94.8% | 93.6%
8 | N#Cc1c(NC(=O)c2cccs2)[n+]([O-])c2cc(C(F)(F)F)ccc2[n+]1[O-] | 95.2% | 97.1% | 93.7 | 112% | 109% | 33.2% | 77.4% | 96.1% | 114% | 109% | 114% | 87.7% | 132% | 96.8% | 109% | 105% | 97.9% | 101% | 91.4% | 116%
9 | Cc1ccc(C2=N[C@H]3CCC[C@@H]3N(c3ccccc3)C(C(Cl)Cl)=N2)cc1 | 95.5% | 107% | 93.3 | 111% | 110% | 107% | 93% | 98.4% | 98.3% | 98.8% | 101% | 94.9% | 95% | 117% | 83.2% | 94.6% | 91.7% | 105% | 110% | 91.9%
10 | COc1cc(NCC(=O)Nc2cc(Nc3ccc(C)cc3)ncn2)c(Cl)c(OC)c1Cl | 91.7% | 85.4% | 84.8 | 87% | 101% | 78.7% | 74.1% | 80.1% | 96.7% | 85.8% | 102% | 80.6% | 111% | 64.2% | 118% | 88.6% | 82.8% | 95.5% | 89% | 88.4%
11 | C=C1C(=O)O[C@H]2[C@H]1CC/C(COC(=O)CCCCCCCCC(=O)OC/C1=C/CC[C@@]3(C)O[C@H]3[C@H]3OC(=O)C(=C)[C@@H]3CC1)=C\CC[C@@]1(C)O[C@@H]21 | -37.5% (active) | 1.19% (active) | 83.9 | 60.2% | 27.1% | -25.9% (active) | -51.3% (active) | 77.1% | -29.1% (active) | -46.4% (active) | 6.71% (active) | 1.49% (active) | -18.4% (active) | -41.2% (active) | -86.6% (active) | 20.7% | 87.4% | -36.6% (active) | 24.6% | -44.7% (active)
12 | COc1ccc(-c2cc(-c3nnc(SCC(=O)Nc4ccc(/C(C)=N\O)cc4)n3-c3ccccc3)c3cc(OC)ccc3n2)cc1 | 86.4% | 86.1% | 79 | 79.4% | 83.9% | 78.4% | 35.1% | 51.2% | 83.5% | 93.6% | 85% | 48% | 105% | 46.1% | 83.6% | 71.4% | 80.3% | 82.6% | 71% | 70.1%
13 | CN1C(=O)c2cc(Cl)nc3c(NC(=O)c4cccc(Cl)c4)c(Cl)c(NC(=O)c4cccc(Cl)c4)c1c23 | 18.7% | 23.6% | 28.3 | 17.4% | 2.82% (active) | -38.4% (active) | -54.6% (active) | 83.8% | 41.6% | 1.5% (active) | 4.2% (active) | -43.3% (active) | -56.1% (active) | -40.2% (active) | -88.9% (active) | 3.08% (active) | 88.1% | 9.56% (active) | -49.3% (active) | -21.1% (active)
14 | C=C(C)[C@@H]1CC[C@]2(C(=O)O)CC[C@]3(C)[C@H](CC[C@@H]4[C@@]5(C)C[C@@H](CC#Cc6ccccc6)C(=O)C(C)(C)[C@@H]5CC[C@]43C)[C@@H]12 | 25.2% | 28.5% | 31.9 | 32.5% | 24.1% | 48.2% | 11.6% | 25.3% | 35.3% | 20.8% | 37.3% | 16.9% | 38.1% | 55.3% | 71.5% | 50% | 34.8% | 49.1% | 60.5% | 36.5%
15 | Cc1ccc(-c2nc(C#N)c(S(=O)(=O)N(C)CCO)o2)cc1 | 80.3% | 124% | 93.3 | 97.7% | 89.3% | 88.9% | 17.5% | 99% | 79.6% | 44.3% | 90.2% | 25% | 60.1% | 81.4% | 107% | 72.6% | 104% | 43% | 77.9% | 61.7%
